Hits are enriched below; roughly 6.5% of the tested compounds scored in any of these assays.
HCMV antiviral: qHTS Assay for inhibitors of the human cytomegalovirus (HCMV) | HFF cells, HCMV-luciferase reporter, 72 h; stronger effect = lower value | activity change, negative = inhibition, % at 57.5 µM | 410,000 compounds, 4.5% hits | AID 1259415, 2018; in the data active = activity change below about -60%; inconclusive = no clear call, values can overlap the other calls; inactive = above about -39%
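Inhibition of viral replication was scored as loss of reporter luminescence in HFFs infected with HCMV-luciferase (MOI 1 PFU/cell) for 72 h; compounds tested at 2 doses, normalized to buffer and Salinomycin controls.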
Lassa entry inh: qHTS for Inhibitors of binding or entry into cells for Lassa Virus | Lassa virus pseudotype entry inhibition, cell reporter | Potency, µM (doses to about 37.9 µM), actives largely listed as inhibitors | 300,000 compounds, 1.2% hits; calls by dose curve; tested in HEK293 cells; note: nearly all actives have a fitted effect of over 50% in size
Vaccinia Venus: qHTS for Stage-Specific Inhibitors of Vaccinia Orthopoxvirus: Venus Reporter Primary qHTS | Vaccinia virus Venus reporter expression, fluorescence | Potency, µM (series often up to 36.5 µM), hits mostly inhibitors | 330,000 compounds, 0.46% hits; calls by dose curve; tested in A549 cells; note: nearly all actives have a fitted effect of over 30% in size
Vaccinia mCherry: qHTS for Stage-Specific Inhibitors of Vaccinia Orthopoxvirus: mCherry Reporter Primary qHTS | Vaccinia virus mCherry reporter infection, fluorescence | Potency, µM (titrated, usually from 36.5 µM), hits mostly inhibitors | 310,000 compounds, 0.63% hits; calls by dose curve; tested in A549 cells; note: nearly all actives have a fitted effect of over 35% in size
Marburg entry inh: qHTS for inhibitors of binding or entry into cells for Marburg Virus. AID 540276, 2011. 300,000 compounds, 1.8% hits. Potency, µM (series often up to 37.8 µM), actives largely listed as inhibitors. Marburg virus pseudotyped entry inhibition, cell reporter; calls by dose curve; tested in HEK293 cells
FMDV inh: High Throughput Screening for Foot and Mouth Disease Virus Antivirals. AID 1159524, 2015. FMDV antiviral cell-based qHTS. Potency, µM (series often up to 57.9 µM), most hits filed as inhibitors. 410,000 compounds, 1.2% hits; calls by dose curve; tested in HEK293T cells; note: read-out not given here; nearly all actives have a fitted effect of over 45% in size
Numbers stand for hits; – = inactive; ? = inconclusive; · = not tested or not shown; + = active, no number; [ ] = remark or other dose.

SMILES	HCMV antiviral	Lassa entry inh	Vaccinia Venus	Vaccinia mCherry	Marburg entry inh	FMDV inh
c1ccc2cnccc2c1	·	·	–	–	·	·
Nc1nn2c(-c3ccccc3)cc(=O)[nH]c2c1N=Nc1ccc(O)cc1	–	?	–	–	?	–
CC(=O)Nc1ccc(S(=O)(=O)N2CCN(S(=O)(=O)c3ccccc3)CC2)cc1	–	·	·	·	·	–
CN(C)CCN(Cc1ccco1)C(=O)c1oc2ccccc2c1NC(=O)c1ccccc1	-61	–	–	–	·	–
COc1ccc2[nH]c(=O)c(CN(CCO)S(=O)(=O)c3c(C)ccc4nsnc34)cc2c1	–	–	·	·	–	–
CCOC(=O)c1c(N)n(-c2ccccc2CC)c2nc3ccccc3nc12	–	–	–	–	·	–
O=C(Nc1ccccc1Br)C1CC(=O)N(c2ccc3c4c(cccc24)CC3)C1 (centres undefined)	–	?	–	–	10µM	–
COCC(=O)Oc1c(Sc2ccccc2[N+](=O)[O-])c(C)nn1C(C)(C)C	-101.1	–	–	–	–	–
CC(=O)c1ccc(NC(=O)Nc2ccc3snnc3c2)cc1	–	?	–	–	–	–
COc1ccc(NC(=O)C2CCN(S(=O)(=O)c3ccc4[nH]c(=O)ccc4c3)CC2)cc1Cl	–	–	–	–	·	–
C=CCOc1ccccc1CN1CCC(Oc2ccc(C(=O)N3CCCCC3)cc2)CC1	–	–	–	?	3.2µM	–
COc1ccc(N(CC(=O)NCc2ccccc2Cl)S(=O)(=O)c2c(C)noc2C)cc1	–	·	·	·	·	?
CC(=O)NC(c1ccco1)c1cc(F)c2cccnc2c1O (centres undefined)	-66.9	·	·	·	·	–
CC(C)Sc1nc(-c2ccccc2)cc(=O)[nH]1	–	–	·	·	–	–
CSc1ccccc1NC(=O)CN(C)CC(=O)c1[nH]c(C)c(C(C)=O)c1C	–	–	–	–	–	35µM
CC(=O)Nc1ccc(SCC(=O)c2cc(C)n(-c3ccccc3)c2C)cc1	-60.3	–	–	–	–	–
CCOc1ccc2[nH]cc(C(=O)NCc3ccc(F)cc3)c(=O)c2c1	-71.0	·	·	·	·	–
Cc1cc(C(=O)NCCN2Cc3ccccc3OC(c3ccccc3F)C2)no1 (centres undefined)	·	·	–	–	·	–
CCOC(=O)N1CCC(Nc2ncnc3c2cnn3-c2ccc(C)cc2C)CC1	-93	·	?	?	·	?
COc1ccc(OC)c(-c2cc(C(=O)Nc3cc(C)n(Cc4ccc(Cl)cc4)n3)no2)c1	–	–	·	·	?	22µM
Cc1ccc(C)c(NC(=O)CN(C)C(=O)c2ccc3[nH]c4c(c3c2)CC(C)CC4)c1 (centres undefined)	–	0.562µM	?	?	–	–
COc1ccc(OCc2ccc(-c3nc(C#N)c(N4CCC(C(N)=O)CC4)o3)o2)cc1	–	–	–	–	–	–
CC1(C)Oc2ccc(C#N)cc2[C@@H](OC2=CC(=O)CC2)[C@@H]1O	·	·	–	–	·	–
COc1cccc(NC(=O)CN2C(=O)C(c3ccc(C)cc3)=NC23CCCCCC3)c1	?	–	–	–	–	?
CCOC(=O)C1CCCN(Cc2ccc(OCC)cc2)C1 (centres undefined)	–	–	–	–	–	·
SMILES	HCMV antiviral	Lassa entry inh	Vaccinia Venus	Vaccinia mCherry	Marburg entry inh	FMDV inh
O=C(Nc1ncc(Cc2cccc(C(F)(F)F)c2)s1)c1ccc(-c2cccc([N+](=O)[O-])c2)o1	?	?	–	?	16µM	–
CCn1nc(C)c(CNC(=O)c2ccc(OC3CCN(Cc4ccccn4)CC3)cc2)c1C	-91.0	?	–	–	?	?
COc1ccc(/C=N/NC(=O)CN(CCc2ccccc2)S(=O)(=O)c2ccc(NC(C)=O)cc2)cc1OC	–	?	–	–	?	–
COC(=O)Nc1nc2ccccc2[nH]1	–	–	–	?	–	–
COc1ccccc1Nc1nc(-c2ccccc2)nc2ccccc12	?	·	·	·	·	–
C[C@@H](CN(C)C)CN1c2ccccc2CCc2ccccc21	·	·	·	·	13µM	·
COc1cc(CN(CC2CCCO2)C(=O)c2ccc(F)cc2)cc(OC)c1OC (centres undefined)	–	–	–	–	–	–
Cc1nc2ccn(Cc3cccs3)c(=O)c2cc1C(=O)N1CCN(c2ccccc2)CC1	–	?	–	–	·	–
Cn1c(-c2ccccc2)cc2c3no[n+]([O-])c3ccc21	-102	4.5µM	?	–[1.46 µM]	3.5µM	–
COc1ccc(CN2CCN(C(=O)CCC(=O)Nc3nnc(C(F)(F)F)s3)CC2)cc1F	–	·	–[7.34 µM]	–[7.34 µM]	·	–
O=S(=O)(O)c1cc(O)c2c(O)c(N=Nc3cc(Cl)ccc3O)c(S(=O)(=O)O)cc2c1	·	?	–	–	?	12.6µM
CC(C)c1ccc(CNCCSc2nnnn2-c2ccccc2)cc1	–	–	–	–	–	–
Cc1cc2c(NCc3ccccc3)ncnc2s1	-76	–	–	–	?	?
Nc1nc(SCc2ccc(F)cc2)ns1	-74.3	?	–	–	–	–
O=C(NC1CCN(Cc2ccccc2)CC1)c1ccccc1OCc1ccccc1Cl	-63	10µM	–	–	?	–
O=C(O)c1ccc(/C=N\Nc2ccc(S(=O)(=O)N3CCOCC3)cc2[N+](=O)[O-])cc1	–	·	·	·	·	–
Cc1cnn(-c2cc(N/N=C/c3ccccc3Cl)ncn2)c1	–	–	–	–	–	–
Fc1ccc(-c2nc(-c3cccs3)[nH]c2-c2ccc(F)cc2)cc1	–	?	?	?	?	28µM
CCOC(=O)COc1cc(C)c(Cl)cc1C(=O)c1ccn2nc(-c3ccc(OC)cc3)cc2n1	–	–	?	–	?	–
CC1=C(C(=O)Nc2ccc(C)cc2C)C(c2cccs2)n2nc(SCc3cccc(C)c3)nc2N1 (centres undefined)	?	–	–	–	–	–
COc1cc(NC(=O)CN2C(=O)C(c3ccc(Cl)cc3)=NC23CCCCC3)cc(OC)c1	-93	–	–	–	?	–
Cc1nn(C(C)(C)C)c(OC(=O)c2cccs2)c1S(=O)(=O)c1ccccc1	–	11.2µM	?	?	?	?
O=C(c1ccoc1)N1CCOc2ccc(CN3CCC(Oc4cccnc4)CC3)cc2C1	·	·	–	–	·	–
O=C(NCC1CCCCC1)C1(CC2CC(c3cccc(Br)c3)=NO2)CCNCC1 (centres undefined)	–	·	10µM	11.2µM	·	–
CCOC(=O)c1ccc(N2C(=O)c3n[nH]c(-c4cccs4)c3C2c2cccc(O)c2)cc1 (centres undefined)	–	?	–	–	?	35µM
CC(C)CCNC(=O)CN1C(=O)c2cccnc2Oc2ccccc21	–	?	–	–	–	–
O=C(COC(=O)c1ccccc1Nc1ccc(SC(F)F)cc1)NC1CC1	-71.0	–	–	–	?	–
O=C(NC1CC1)C1=C[C@@H](C2CC2)C[C@@H](OCCCCO)O1	–	·	–	–	·	–
Cc1nc2cccnc2n1C1CCN(S(=O)(=O)c2ccc(C(C)C)cc2)CC1	–	–	–	–	·	–
